# Many of the other results were omitted from the sample, so the strongest signals are more common in it than they were.
# How the values were obtained:
# Test in all cases: glycan array binding signal (z-score within array); higher = stronger binding
# Conditions in all cases: glycan notation: IUPAC condensed, linker removed
# Fuc(a1-2)Gal = target: Fuc(a1-2)Gal
# How it was run: (§1)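 From the Consortium for Functional Glycomics database, 3228 arrays were curated, keeping only those whose protein sequence was available. Binding is given as a within-array Z-score averaged across arrays sharing a protein sequence and across linkers. Negative Z-scores can be read as non-binding.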
# [1] = target: Fuc(a1-3)[Gal3S(b1-4)]GlcNAc6S
# How it was run: as §1
# Gal(a1-3)Gal(b1-4)Glc = target: Gal(a1-3)Gal(b1-4)Glc
# How it was run: as §1
# Gal(a1-3)Gal(b1-4)GlcNAc = target: Gal(a1-3)Gal(b1-4)GlcNAc
# How it was run: as §1
# Gal(a1-4)Gal(b1-4)Glc = target: Gal(a1-4)Gal(b1-4)Glc
# How it was run: as §1
# Gal(b1-3)GlcNAc = target: Gal(b1-3)GlcNAc
# How it was run: as §1
# [2] = target: Gal(b1-3)[Fuc(a1-4)]GlcNAc(b1-3)Gal(b1-4)[Fuc(a1-3)]GlcNAc
# How it was run: as §1
# Gal(b1-4)Glc = target: Gal(b1-4)Glc
# How it was run: as §1
# Gal(b1-4)Glc6S = target: Gal(b1-4)Glc6S
# How it was run: as §1
# [3] = target: Gal(b1-4)GlcNAc(b1-3)Gal(b1-4)GlcNAc
# How it was run: as §1
# [4] = target: Gal(b1-4)GlcNAc(b1-3)Gal(b1-4)GlcNAc(b1-3)Gal(b1-4)GlcNAc
# How it was run: as §1
# Gal3S(b1-4)GlcNAc = target: Gal3S(b1-4)GlcNAc
# How it was run: as §1
# [5] = target: Gal3S(b1-4)[Fuc(a1-3)]Glc
# How it was run: as §1
# Gal3S4S(b1-4)GlcNAc = target: Gal3S4S(b1-4)GlcNAc
# How it was run: as §1
# Gal3S6S(b1-4)GlcNAc6S = target: Gal3S6S(b1-4)GlcNAc6S
# How it was run: as §1
# Gal4S(b1-4)GlcNAc = target: Gal4S(b1-4)GlcNAc
# How it was run: as §1
# Glc(a1-6)Glc(a1-6)Glc = target: Glc(a1-6)Glc(a1-6)Glc
# How it was run: as §1
# [6] = target: Man(a1-2)Man(a1-2)Man(a1-6)[Man(a1-3)]Man
# How it was run: as §1
# Man(a1-2)Man(a1-3)Man = target: Man(a1-2)Man(a1-3)Man
# How it was run: as §1
# [7] = target: Man(a1-2)Man(a1-3)[Man(a1-2)Man(a1-6)]Man(a1-6)[Man(a1-2)Man(a1-2)Man(a1-3)]Man(b1-4)GlcNAc(b1-4)GlcNAc
# How it was run: as §1
# [8] = target: Neu5Ac(a2-3)Gal(b1-3)GalNAc(b1-3)Gal(b1-4)GlcNAc
# How it was run: as §1
# [9] = target: Neu5Ac(a2-3)Gal(b1-4)[Fuc(a1-3)]GlcNAc6S
# How it was run: as §1
# [10] = target: Neu5Ac(a2-6)Gal(b1-4)GlcNAc(b1-2)Man(a1-3)[Gal(b1-4)GlcNAc(b1-2)Man(a1-6)]Man(b1-4)GlcNAc(b1-4)GlcNAc
# How it was run: as §1
binder,measurement,setting,value
"NESD (Drosophila melanogaster), NP_610025.1 (protein) MGHHHHHHSSGVDLGTENLYFQSMMEVFTFEKSYLERLKEAEAVLSWEGAVMPASQVRSEWKSYVELKIEPAGWQAIWKIPRVICEDLKLRYPTIVYGYVEQVIFDELKAVFVVTAVQDSDVHLPESNEVSLVELWPTVQQENAALNVDTTAECIDRLRFFYTHVWMPWDKDYDDDRDWVQQHLQARIQLVCDLSKNRLPRPLALHMRTLLAEAKYIQQRLDYLELDLSDAESDDEAVELNDSVAEPARKQSKAGSANGCLNVSSLPVTDLMCLHLRMAIIRSEFEILENPEMRRAYSELQSNSLKRLRCSSGRTRQSEDLLVERNSISHVVTLPGKLQQQLELLKLAQTLVKPESKVQLSNTLQDVLSICQSNDDILLSPGEHTIKFLEHLNDNGSLRGLTQPEAILSPAADLSLLPVVCSSDEDSTLLVIDGDYTLSELVLDCRHVRRGILLRNGTLTMRGCRLLGDGSSSTQEGIVCMPGASVELKSCLIENFAVGVSMRPKSSAELGSVQFKTCKTGLELLEKSASVNLQGSKCSFENCALGILADGFVLGEQRTEKVLVLNKFSELQRYNEDNLLGNCSFYNCKKNVRVFNESGQLLAQRSHQQLLEDELGGENKENIQLV",glycan array binding signal (z-score),Fuc(a1-2)Gal,0.437
same,glycan array binding signal (z-score),[1],1.18
same,glycan array binding signal (z-score),Gal(a1-3)Gal(b1-4)Glc,-0.126
same,glycan array binding signal (z-score),Gal(a1-3)Gal(b1-4)GlcNAc,-0.108
same,glycan array binding signal (z-score),Gal(a1-4)Gal(b1-4)Glc,-0.242
same,glycan array binding signal (z-score),Gal(b1-3)GlcNAc,-0.219
same,glycan array binding signal (z-score),[2],-0.47
same,glycan array binding signal (z-score),Gal(b1-4)Glc,3.98
same,glycan array binding signal (z-score),Gal(b1-4)Glc6S,2.75
same,glycan array binding signal (z-score),[3],0.201
same,glycan array binding signal (z-score),[4],0.303
same,glycan array binding signal (z-score),Gal3S(b1-4)GlcNAc,0.142
same,glycan array binding signal (z-score),[5],-0.195
same,glycan array binding signal (z-score),Gal3S4S(b1-4)GlcNAc,0.201
same,glycan array binding signal (z-score),Gal3S6S(b1-4)GlcNAc6S,1.17
same,glycan array binding signal (z-score),Gal4S(b1-4)GlcNAc,0.349
same,glycan array binding signal (z-score),Glc(a1-6)Glc(a1-6)Glc,6.3
same,glycan array binding signal (z-score),[6],-0.364
same,glycan array binding signal (z-score),Man(a1-2)Man(a1-3)Man,-0.316
same,glycan array binding signal (z-score),[7],0.313
same,glycan array binding signal (z-score),[8],0.016
same,glycan array binding signal (z-score),[9],0.068
same,glycan array binding signal (z-score),[10],0.256
